Source: PubChem BioAssay
Hits are enriched below; roughly 7.4% of the tested compounds scored in any of these assays.
SMN2 splice enh: SMN2 splice variant enhancement; actives 2.8% (n = 210,000); AID 1458; HEK293 SMN2-luciferase splicing reporter, luminescence, 30-36 h; Potency, µM (top dose mostly 46.1 µM), inactives show at the highest dose activity change, positive = activation, actives largely listed as activators; further: % of control where 0% means no effect; nearly all actives have a fitted effect of over 55% in size
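HEK293 cells carry an SMN2 […]–luciferase reporter in which exon 7 inclusion puts luciferase in frame. Cells were plated 10-12 h before compound addition, then incubated 30-36 h at 37C. ONE-Glo luminescence was read; sodium butyrate at 4.5 mM final served as control.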
ELG1 genotox: genotoxicity induction in ELG1-luciferase HEK293T cells | AID 504466 | Potency, µM (top dose mostly 46 µM), inactives show top-dose activity change, positive = activation, hits mostly activators | HEK293T ELG1-luciferase reporter, luminescence, 16 h | actives 1.3% (n = 330,000); further: % of control where 0% means no effect; nearly all actives have a fitted effect of over 60% in size
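HEK293T cells expressing luciferase-tagged ELG1 were exposed to compound or DMSO vehicle for 16 hr at 37 °C and 5% CO2. Luciferase activity was then measured with ONE-Glo after 30 min at room temperature.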
NPC1 promoter act: NPC1 promoter activation | actives 2.4% (n = 320,000) | Huh7 NPC1 promoter luciferase reporter, 24 h | Potency, µM (doses to about 9.22 µM), for the others: at the highest dose activation, usual class: activators; further: % of control where 0% means no effect; nearly all actives have a fitted effect of over 60% in size
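Stably transfected Huh7 (NPC1 promoter→luciferase), 1500 cells/well in Opti-MEM + 10% FBS, 2 h settle, then compound 24 h at 37 °C. Luminescence after 10 min with Amplite reagent.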
Rab9 prom act: activators of Rab9 promoter | Huh7 Rab9 promoter-luciferase reporter, luminescence, 24 h | Potency, µM (titrated, usually from 9.22 µM), for inactives: at the top dose activation, negative = inhibition, hits mostly activators | actives 2.8% (n = 320,000) | AID 485297; further: % of control where 0% means no effect; nearly all actives have a fitted effect of over 60% in size
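Luminescence read-out: Huh7 cells stably expressing Rab9-luciferase, treated 24 h with compound at 37 °C, then lysed with luciferase reagent for 10 min at ambient before reading.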
FLuc modulator: counter-screen for miR-21 project: firefly luciferase inhibitors or activators. P08659. purified FLuc, Km substrates, luminescence inhibition. Potency, µM (doses to about 57.5 µM), inactives show top-dose activity change, negative = inhibition, most hits filed as inhibitors. actives 6.9% (n = 360,000). AID 588342;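 further: plate controls were vehicle for no effect and reference inhibitor for full effect; nearly all actives have a fitted effect of over 55% in size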
Target sequence (P08659 whole entry, looked up): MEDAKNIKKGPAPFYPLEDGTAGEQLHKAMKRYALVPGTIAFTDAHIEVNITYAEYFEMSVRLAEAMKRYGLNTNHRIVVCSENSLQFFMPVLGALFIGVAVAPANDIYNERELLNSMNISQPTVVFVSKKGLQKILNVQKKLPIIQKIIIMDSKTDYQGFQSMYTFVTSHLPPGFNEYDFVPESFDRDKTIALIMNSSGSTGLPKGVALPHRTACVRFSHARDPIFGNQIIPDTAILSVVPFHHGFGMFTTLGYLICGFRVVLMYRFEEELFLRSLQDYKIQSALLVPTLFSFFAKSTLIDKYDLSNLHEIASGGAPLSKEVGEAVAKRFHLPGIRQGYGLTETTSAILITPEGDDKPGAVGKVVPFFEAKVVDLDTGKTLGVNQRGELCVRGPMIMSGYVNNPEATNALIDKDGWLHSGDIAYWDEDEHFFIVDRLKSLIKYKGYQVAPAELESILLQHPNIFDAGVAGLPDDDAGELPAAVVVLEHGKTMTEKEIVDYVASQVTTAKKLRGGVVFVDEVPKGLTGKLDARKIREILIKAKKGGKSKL
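Purified P. pyralis luciferase, 10 nM final, with Km-level 10 uM D-luciferin and 10 uM ATP in 50 mM Tris acetate pH 7.5, 10 mM Mg acetate, 0.01% Tween-20, 0.05% BSA; 6-point qHTS titration about 60 µM downward; luminescence read.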
* = called active by the depositor; ? = inconclusive; . = not tested or not shown; [ ] = remark or other dose. The call rests on the fitted dose curve; in most records, active means well fitted curve in the direction sought with a large enough effect; inconclusive means small, poorly fitted or top-dose-only effect, or another doubt; inactive means no such curve, though single readings can be large; an effect the other way counts as inactive or inconclusive. Potency means the concentration at half of the fitted maximal effect.

SMILES	SMN2 splice enh	ELG1 genotox	NPC1 promoter act	Rab9 prom act	FLuc modulator
COc1ccccc1C(=O)ON=C1c2ccccc2-c2ccccc21	-13.0%	-7.6%	4.3%	-5.1%	21.3µM*
O=C(O)[C@@H]1CCN(Cc2oc(CO)cc(=O)c2O)C1	-0.9%[9.22 µM]	.	.	.	.
Cc1cccc(C)c1Nc1c(-c2ccccc2Cl)nc2cnccn12	9.6%	.	.	.	-5.7%
O=c1cc(-c2ccccc2F)[nH]c2cc3c(cc12)OCO3	.	.	?	-5.0%[46.1 µM]	.
O=C(Nc1nnc(SCC(=O)N2CCCc3ccccc32)s1)c1cccc2ccccc12	-9.4%	-5.9%	7.8%	6.8%	?
CCC(=O)Nc1ccccc1-c1nc2ccccc2n(C(C)C(=O)Nc2ccc(OC)cc2)c1=O (configuration not stated)	.	.	.	.	-13.4%
COc1ccc(Cl)cc1-c1nc(-c2ccncc2)no1	28.2µM*	?	28.6%	17.9%	0.5%
O=C(/C=C/c1ccco1)NC(=S)Nc1ccccc1N1CCCC1	-19.2%	-6.8%	4.6%	13.6%	3.3%
Fc1ccc(N=C2NN=C(c3cc(F)ccc3F)CS2)cc1	22.4µM*	-2.7%	11.4%	?	23.9µM*
O=C(NNc1c2ccccc2nc2ccccc12)c1ccc(O)cc1O	-3.1%	-1.2%	-1.0%	-3.4%	13.5µM*
C[C@@H]1CC=C[C@H]2[C@H]1C(=O)N(Cc1ccccc1)[C@H]2c1ccc(-c2cc3ccccc3s2)cc1F	.	?	?	?	1.69µM*
COCCNc1nnc(SC(C)C(=O)Nc2c(C)n(C)n(-c3ccccc3)c2=O)s1 (configuration not stated)	.	-2.4%	-3.5%	-0.5%	6.8%
Cc1csc(NC(=O)C2CCCO2)n1 (configuration not stated)	?	1.1%	-0.6%	-2.1%	0.6%
c1ccc(-c2nc(-c3cccnc3)cs2)cc1	.	?	?	?	12µM*
Cc1c(NC(=O)/C(C#N)=C/c2ccc(-c3cccc(Cl)c3)o2)c(=O)n(-c2ccccc2)n1C	-25.1%	-13.5%	-3.9%	-3.4%	-13.6%
O=c1c2cc3c(cc2nc2sc(Nc4cccc([N+](=O)[O-])c4)nn12)OCO3	.	.	.	.	-7.7%
COc1ccccc1CN=c1c([N+](=O)[O-])nn(-c2ccc3c(c2)OCCO3)n1O	?	?	24.6%	?	?
CCOC(=O)N1CCN(C(=O)c2cc(COc3c(F)cccc3F)on2)CC1	.	14.6µM*	2.24µM*	3.16µM*	8.49µM*
O=C(Nc1cccc(F)c1)c1ccc2c(c1)N(Cc1ccccc1)C(=O)c1ccccc1S2(=O)=O	-6.5%	.	.	.	-1.1%
Cc1nn(C)cc1C(=O)Nc1ccc2c(c1)OCCO2	.	?	4.47µM*	3.16µM*	12µM*
CCc1ccc(-n2cccc2/C=C2/C(=N)N3C(=NC2=O)SN=C3S(C)(=O)=O)cc1	-10.5%	0.0%	-2.6%	2.5%	16.9µM*
O=C(Nc1nnc(-c2ccccc2)o1)c1cccc(N2C(=O)CCC2=O)c1	-3.7%	0.1%	-1.2%	1.3%	?
COc1ccccc1C(=O)Nc1cccc(OCc2cc(=O)n3c4c(sc3n2)CCCC4)c1	12.6%	.	.	.	6.01µM*
CCCc1ccc(C(=O)NNC(=O)c2ccc(Br)cc2)cc1	-20.8%	-1.2%	-2.2%	-0.5%	2.8%
CCN(CC)c1ccc(/C=N/N2CCOCC2)c(O)c1	8.91µM*	?	?	3.55µM*	13.5µM*
SMILES	SMN2 splice enh	ELG1 genotox	NPC1 promoter act	Rab9 prom act	FLuc modulator
Cc1cccc(Cn2cnc3c(oc4ccccc43)c2=O)c1	.	.	.	.	-1.5%
CC(C)n1c(/C=C/c2ccccc2)nc2ccccc21	11.2µM*	?	?	?	2.39µM*
CCOCCn1c(COc2ccc(C)cc2)nc2ccccc21	?	9.3%	27.3%	?	?
CN(C)c1cc(O)c(C(=S)Nc2ccccc2)c(N(C)C)c1	5.0%	-3.9%	24.3%	20.0%	23.9µM*
CCc1ccc(CN(C(=O)c2cc(=O)c3ccc(C)cc3o2)C2CCS(=O)(=O)C2)cc1 (configuration not stated)	8.5%	.	.	.	-2.6%
Oc1c(Br)cc(Br)cc1C=Nc1ccc2[nH]ncc2c1	.	-6.8%	0.1%	-9.7%	-17.5%
COc1cc(OC)cc(C(=O)NCC(=O)Nc2ccc(-c3ccccc3)cc2)c1	.	?	-5.5%	27.6%	15.1µM*
Cc1cc2ncn(C(=O)N3CCC(C)CC3)c2cc1C	15.8µM*	12.4%	22.9%	?	?
N#CCSc1ccc2nc(-c3ccccc3)cn2n1	.	?	2.82µM*	2µM*	7.57µM*
O=C(COc1ccccc1)N1CCN(c2ccccc2)CC1	-27.3%	0.7%	-1.1%	0.3%	4.4%
CCOC(=O)c1c(NC(=O)CSc2cn(CCNC(=O)c3ccccc3OC)c3ccccc23)sc2c1CCCC2	-3.0%	.	.	.	4.6%
Cc1ccc(NC(=O)/C=C/c2ccco2)cc1F	.	.	.	.	5.36µM*
O=C(NC(=S)Nc1ccc2c(c1)OCCO2)c1ccccc1F	?	?	2.51µM*	1.26µM*	5.36µM*
O=C(Nc1ccc2c(c1)OCCO2)C1CCC1	13.8%	10.0%	11.6%	0.5%	0.9%[2.3 µM]
COCCNC(=O)CSc1nc2cc3c(cc2c(=O)n1Cc1ccc(C(=O)NCCc2ccc(OC)c(OC)c2)cc1)OCO3	.	.	.	.	-7.3%
CCN(CC)C(=O)c1cn(-c2ccccc2)nc1-c1ccc2c(c1)OCCO2	-24.7%	-8.9%	-4.9%	17.6%	-0.7%
C=CCNC(=S)N/N=C/c1ccc(-c2ccc(OC)cc2)o1	-14.0%	-16.5%	13.0%	-3.8%	19µM*
O=C(O)COc1ccc2c(c1)O/C(=C\c1cccs1)C2=O	.	1.2%	-4.9%	-0.9%	1.9µM*
O=C(COC(=O)c1ccc(Br)cc1)NCCc1ccccc1	5.6%	-1.7%	-0.4%	1.4%	3.1%
O=C(c1ccco1)N1CCN(Cc2c(Cl)cccc2Cl)CC1	.	?	?	3.16µM*	26.9µM*
COc1cc(/C=N/NC(N)=S)ccc1OC(=O)c1ccc(C)cc1	20.7%	-8.1%	2.9%	-0.2%	-11.4%
CCOC(=O)C(CC)n1nc(C)c2c(C)n(-c3ccc(C)cc3)nc2c1=O (configuration not stated)	-49.4%	.	.	.	-8.0%
CCc1ccc(NC(=O)c2cc(-c3ccco3)on2)cc1	11.5%	12.4%	3.4%	2.3%	2.39µM*
Cc1ccc(NC(=O)Cn2c(=O)n(CCCCC(=O)NCc3ccc4c(c3)OCO4)c(=O)c3ccccc32)cc1	1.5%	.	.	.	-1.7%
O=C(/C=C/Nc1ccccc1)c1ccc(Oc2ncccn2)cc1	?	?	1.41µM*	2.24µM*	2.13µM*
CCC(/C=C/C(C)C1CCC2C3CCC4=CC(=O)CC[C@@]4(C)C3CC[C@@]12C)C(C)C (some centres not stated)	5.1%	.	.	.	.
CCOC(=O)c1[nH]c(C)c(CCC(=O)N2CCN(c3ccc(OC)cc3)CC2)c1C	.	.	.	.	-1.1%
COc1ccc(O)c(C(=O)c2cc(C#N)c(=O)n(-c3ccc(Cl)cc3)c2)c1	.	-3.7%	-4.2%	0.8%	-18.2%
CNc1nnc(SCC(=O)c2cc(C)n(C3CC3)c2C)s1	.	?	?	3.55µM*	.
